# ± gives the standard deviation of the averaged measurements. Targets with the largest changes are over-represented here; the source holds about 6,500 in all.
# What was measured:
# Assay in all cases: NP40-soluble protein abundance relative to vehicle (solubility fold change) (ratio); higher = more soluble protein in presence of ATP
# DDX50 = molecular target: T1, DDX50 (UniProt Q9BQ39)
# T1 sequence (whole entry): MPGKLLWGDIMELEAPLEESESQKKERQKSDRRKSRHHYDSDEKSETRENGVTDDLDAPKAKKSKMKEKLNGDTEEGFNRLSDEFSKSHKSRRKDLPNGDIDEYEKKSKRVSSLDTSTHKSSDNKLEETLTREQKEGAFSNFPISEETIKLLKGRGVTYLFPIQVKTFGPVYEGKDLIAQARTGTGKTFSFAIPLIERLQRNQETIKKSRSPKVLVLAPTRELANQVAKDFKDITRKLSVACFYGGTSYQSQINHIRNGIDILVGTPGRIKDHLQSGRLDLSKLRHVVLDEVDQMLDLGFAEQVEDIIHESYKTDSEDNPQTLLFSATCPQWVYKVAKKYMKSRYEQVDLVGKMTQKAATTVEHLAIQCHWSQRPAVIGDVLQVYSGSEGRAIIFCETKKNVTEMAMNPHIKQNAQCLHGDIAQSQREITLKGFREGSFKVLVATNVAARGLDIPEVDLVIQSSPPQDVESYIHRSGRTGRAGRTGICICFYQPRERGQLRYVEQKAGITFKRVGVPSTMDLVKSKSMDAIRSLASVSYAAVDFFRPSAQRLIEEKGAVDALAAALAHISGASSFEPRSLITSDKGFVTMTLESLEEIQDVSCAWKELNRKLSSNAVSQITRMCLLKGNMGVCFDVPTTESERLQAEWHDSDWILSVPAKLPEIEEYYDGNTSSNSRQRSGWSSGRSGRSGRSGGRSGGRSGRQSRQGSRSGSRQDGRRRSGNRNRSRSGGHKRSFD
# Outline: (§1)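 Values are fold changes against the detergent-processed vehicle, based on vsn-normalised intensities. Jurkat crude lysate was treated at eight concentrations from 0.1 to 10 mM (10 min at room temperature, then 3 min at 37 °C), solubilised with 0.8% NP40 and benzonase, ultracentrifuged and analysed by TMT-labelled LC-MS/MS over three independent experiments.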
# PINX1 = molecular target: T2, PINX1 (UniProt Q96BK5)
# T2 sequence (whole entry): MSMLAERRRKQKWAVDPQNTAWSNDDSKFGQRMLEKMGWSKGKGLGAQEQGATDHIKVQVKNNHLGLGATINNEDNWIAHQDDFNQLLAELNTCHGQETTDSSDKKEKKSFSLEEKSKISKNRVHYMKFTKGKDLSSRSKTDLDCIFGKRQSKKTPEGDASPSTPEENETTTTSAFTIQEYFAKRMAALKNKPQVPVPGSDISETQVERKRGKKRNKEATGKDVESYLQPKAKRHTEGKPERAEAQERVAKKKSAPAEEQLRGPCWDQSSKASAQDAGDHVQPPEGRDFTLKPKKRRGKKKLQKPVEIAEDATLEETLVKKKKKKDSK
# Outline: as §1
# [1] = molecular target: T3, UniProt Q969F9|Q969F9-2|G5E9V4
# T3 sequence (whole entry): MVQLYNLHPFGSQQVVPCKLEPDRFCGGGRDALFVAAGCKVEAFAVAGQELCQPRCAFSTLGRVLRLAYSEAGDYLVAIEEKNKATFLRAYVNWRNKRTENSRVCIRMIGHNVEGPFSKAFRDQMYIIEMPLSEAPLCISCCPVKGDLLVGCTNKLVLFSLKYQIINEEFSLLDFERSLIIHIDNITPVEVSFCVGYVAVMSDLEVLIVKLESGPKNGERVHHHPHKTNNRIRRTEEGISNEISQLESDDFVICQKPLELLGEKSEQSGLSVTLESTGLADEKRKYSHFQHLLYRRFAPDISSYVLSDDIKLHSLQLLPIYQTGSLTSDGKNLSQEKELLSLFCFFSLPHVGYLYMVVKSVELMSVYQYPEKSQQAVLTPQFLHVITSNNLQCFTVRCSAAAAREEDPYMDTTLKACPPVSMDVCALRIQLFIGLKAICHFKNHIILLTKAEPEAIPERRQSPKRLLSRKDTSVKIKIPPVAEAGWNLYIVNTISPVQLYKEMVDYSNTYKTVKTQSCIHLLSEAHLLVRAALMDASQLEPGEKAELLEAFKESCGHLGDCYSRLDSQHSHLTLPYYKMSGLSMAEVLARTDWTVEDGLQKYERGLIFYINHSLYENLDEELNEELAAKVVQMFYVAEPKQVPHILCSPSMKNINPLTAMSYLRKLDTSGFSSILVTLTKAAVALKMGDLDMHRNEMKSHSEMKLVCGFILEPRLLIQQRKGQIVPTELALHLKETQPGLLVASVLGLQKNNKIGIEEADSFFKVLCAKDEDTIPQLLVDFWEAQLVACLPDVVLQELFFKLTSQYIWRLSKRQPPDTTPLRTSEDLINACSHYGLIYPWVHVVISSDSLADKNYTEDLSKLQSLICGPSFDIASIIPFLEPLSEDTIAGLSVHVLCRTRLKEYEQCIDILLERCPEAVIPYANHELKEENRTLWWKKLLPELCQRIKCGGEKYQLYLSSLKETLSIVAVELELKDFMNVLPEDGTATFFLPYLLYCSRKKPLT
# Outline: as §1
# UniProt Q96G25|Q96G25-2 = molecular target: T4, UniProt Q96G25|Q96G25-2
# T4 sequence (whole entry): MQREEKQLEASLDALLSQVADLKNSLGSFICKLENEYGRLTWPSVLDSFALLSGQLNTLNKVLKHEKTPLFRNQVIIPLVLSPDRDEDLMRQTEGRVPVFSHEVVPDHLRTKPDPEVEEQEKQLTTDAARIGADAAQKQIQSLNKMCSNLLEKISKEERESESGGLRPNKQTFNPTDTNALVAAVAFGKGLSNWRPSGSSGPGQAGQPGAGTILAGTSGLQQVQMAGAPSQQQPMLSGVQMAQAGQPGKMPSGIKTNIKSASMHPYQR
# Outline: as §1
# UniProt Q9BUA3 = molecular target: T5, UniProt Q9BUA3
# T5 sequence (whole entry): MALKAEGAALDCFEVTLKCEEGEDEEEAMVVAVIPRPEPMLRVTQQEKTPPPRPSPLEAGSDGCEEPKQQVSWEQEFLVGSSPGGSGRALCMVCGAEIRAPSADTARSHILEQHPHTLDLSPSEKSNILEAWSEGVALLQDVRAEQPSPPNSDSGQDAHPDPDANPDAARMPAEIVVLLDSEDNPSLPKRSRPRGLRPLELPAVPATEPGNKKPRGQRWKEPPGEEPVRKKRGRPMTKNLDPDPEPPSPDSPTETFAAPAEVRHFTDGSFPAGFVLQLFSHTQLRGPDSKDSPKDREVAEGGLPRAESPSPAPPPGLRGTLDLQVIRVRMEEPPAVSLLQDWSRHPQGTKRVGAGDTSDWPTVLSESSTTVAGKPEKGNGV
# Outline: as §1
# UniProt Q9H993 = molecular target: T6, UniProt Q9H993
# T6 sequence (whole entry): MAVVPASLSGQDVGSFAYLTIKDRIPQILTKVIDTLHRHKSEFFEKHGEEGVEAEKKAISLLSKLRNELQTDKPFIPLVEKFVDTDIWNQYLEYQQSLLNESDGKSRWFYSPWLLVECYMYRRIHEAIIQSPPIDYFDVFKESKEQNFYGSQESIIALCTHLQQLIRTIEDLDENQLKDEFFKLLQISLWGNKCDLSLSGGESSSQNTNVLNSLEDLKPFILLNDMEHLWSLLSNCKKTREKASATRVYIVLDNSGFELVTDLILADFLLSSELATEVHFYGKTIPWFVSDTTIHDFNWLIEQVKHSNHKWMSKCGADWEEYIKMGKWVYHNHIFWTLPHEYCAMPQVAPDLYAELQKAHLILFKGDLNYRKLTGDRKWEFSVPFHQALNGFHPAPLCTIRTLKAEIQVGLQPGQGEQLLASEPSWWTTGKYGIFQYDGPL
# Outline: as §1
# VRK1 = molecular target: T7, VRK1 (UniProt Q99986)
# T7 sequence (whole entry): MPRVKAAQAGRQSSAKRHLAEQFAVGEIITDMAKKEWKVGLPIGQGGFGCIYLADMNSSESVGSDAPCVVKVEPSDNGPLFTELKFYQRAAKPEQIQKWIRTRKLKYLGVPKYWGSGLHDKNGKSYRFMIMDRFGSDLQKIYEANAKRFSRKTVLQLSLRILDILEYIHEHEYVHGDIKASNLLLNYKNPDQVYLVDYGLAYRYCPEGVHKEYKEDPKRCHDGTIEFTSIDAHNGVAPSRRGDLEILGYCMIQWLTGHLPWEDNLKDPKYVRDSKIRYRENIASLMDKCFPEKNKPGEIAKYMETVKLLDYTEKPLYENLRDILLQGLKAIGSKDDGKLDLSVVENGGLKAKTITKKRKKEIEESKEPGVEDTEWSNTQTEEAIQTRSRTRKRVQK
# Outline: as §1
smiles,measurement,setting,value
Nc1ncnc2c1ncn2[C@@H]1O[C@H](COP(=O)(O)OP(=O)(O)OP(=O)(O)O)[C@@H](O)[C@H]1O [adenosine triphosphate],NP40-soluble protein abundance,DDX50; concentration: 1mM,1.35 ± 0.086
same,NP40-soluble protein abundance,DDX50; concentration: 2mM,1.67 ± 0.17
same,NP40-soluble protein abundance,DDX50; concentration: 4mM,2.19 ± 0.26
same,NP40-soluble protein abundance,DDX50; concentration: 6mM,2.88 ± 0.35
same,NP40-soluble protein abundance,DDX50; concentration: 8mM,3.54 ± 0.54
same,NP40-soluble protein abundance,DDX50; concentration: 10mM,4.32 ± 0.63
same,NP40-soluble protein abundance,PINX1; concentration: 1mM,1.52 ± 0.023
same,NP40-soluble protein abundance,PINX1; concentration: 2mM,1.64 ± 0.086
same,NP40-soluble protein abundance,PINX1; concentration: 4mM,1.78 ± 0.11
same,NP40-soluble protein abundance,PINX1; concentration: 6mM,1.95 ± 0.1
same,NP40-soluble protein abundance,PINX1; concentration: 8mM,1.91 ± 0.13
same,NP40-soluble protein abundance,PINX1; concentration: 10mM,2.03 ± 0.14
same,NP40-soluble protein abundance,[1]; concentration: 1mM,1.07 ± 0.16
same,NP40-soluble protein abundance,[1]; concentration: 2mM,1.11 ± 0.22
same,NP40-soluble protein abundance,[1]; concentration: 4mM,1.05 ± 0.26
same,NP40-soluble protein abundance,[1]; concentration: 6mM,1.05 ± 0.15
same,NP40-soluble protein abundance,[1]; concentration: 8mM,0.905 ± 0.044
same,NP40-soluble protein abundance,[1]; concentration: 10mM,0.962 ± 0.11
same,NP40-soluble protein abundance,UniProt Q96G25|Q96G25-2; concentration: 1mM,1 ± 0.11
same,NP40-soluble protein abundance,UniProt Q96G25|Q96G25-2; concentration: 2mM,0.976 ± 0.074
same,NP40-soluble protein abundance,UniProt Q96G25|Q96G25-2; concentration: 4mM,1.06 ± 0.035
same,NP40-soluble protein abundance,UniProt Q96G25|Q96G25-2; concentration: 6mM,1.07 ± 0.11
same,NP40-soluble protein abundance,UniProt Q96G25|Q96G25-2; concentration: 8mM,0.993 ± 0.039
same,NP40-soluble protein abundance,UniProt Q96G25|Q96G25-2; concentration: 10mM,0.965 ± 0.1
same,NP40-soluble protein abundance,UniProt Q9BUA3; concentration: 1mM,1.02 ± 0.11
same,NP40-soluble protein abundance,UniProt Q9BUA3; concentration: 2mM,1.03 ± 0.09
same,NP40-soluble protein abundance,UniProt Q9BUA3; concentration: 4mM,1.03 ± 0.082
same,NP40-soluble protein abundance,UniProt Q9BUA3; concentration: 6mM,1.04 ± 0.12
same,NP40-soluble protein abundance,UniProt Q9BUA3; concentration: 8mM,0.992 ± 0.08
same,NP40-soluble protein abundance,UniProt Q9BUA3; concentration: 10mM,1 ± 0.019
same,NP40-soluble protein abundance,UniProt Q9H993; concentration: 1mM,1.08 ± 0.068
same,NP40-soluble protein abundance,UniProt Q9H993; concentration: 2mM,1.05 ± 0.06
same,NP40-soluble protein abundance,UniProt Q9H993; concentration: 4mM,1.02 ± 0.039
same,NP40-soluble protein abundance,UniProt Q9H993; concentration: 6mM,0.991 ± 0.072
same,NP40-soluble protein abundance,UniProt Q9H993; concentration: 8mM,1.04 ± 0.047
same,NP40-soluble protein abundance,UniProt Q9H993; concentration: 10mM,1.01 ± 0.053
same,NP40-soluble protein abundance,VRK1; concentration: 1mM,1.39 ± 0.026
same,NP40-soluble protein abundance,VRK1; concentration: 2mM,1.43 ± 0.021
same,NP40-soluble protein abundance,VRK1; concentration: 4mM,1.44 ± 0.039
same,NP40-soluble protein abundance,VRK1; concentration: 6mM,1.51 ± 0.057
same,NP40-soluble protein abundance,VRK1; concentration: 8mM,1.52 ± 0.031
same,NP40-soluble protein abundance,VRK1; concentration: 10mM,1.48 ± 0.063
